Laboratory results from PubChem BioAssay AID1159580 (chemical genetic matrix, 2015).
Screen size: about 5,500 compounds; about 2,000 (36%) were called active. Inconclusive results (about 18%) are left out. Cut-off read from the data, not from the text of the source: active = normalized growth mostly below about 0.91 (no sharp cut-off); inconclusive = no clear call, values can overlap the other calls; inactive = mostly above about 0.92. The list shows a part of the results.

Experiment: chemical genetic growth profiling, strain panel (AID 1159580);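 note: tested at 20 µM; growth read once vehicle control cultures reached saturation at 30 °C; 1 = growth at the plate median or of vehicle wells; lower values mean less growth of the strain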
Conditions: growth OD

Measured: normalized growth

CC1(C)CC[C@]2(C)CC[C@]3(C)C(=CCC4[C@@]5(C)CC[C@H](O)C(C)(C)C5CC[C@]43C)C2C1 (some centres not stated)
inactive: S. cerevisiae deletion strains, locus YJL187C, strain SWE1, stronger effect = lower value 1 | S. cerevisiae deletion strains, locus YJR066W, strain TOR1, stronger effect = lower value 0.993 | S. cerevisiae deletion strains, locus YKL009W, strain mrt4, stronger effect = lower value 0.988 | S. cerevisiae deletion strains, locus YKL068W, stronger effect = lower value 0.985 | S. cerevisiae deletion strains, locus YKL085W, strain MDH1 (second series), stronger effect = lower value 0.999 | S. cerevisiae deletion strains, locus YKL085W, strain MDH1, stronger effect = lower value 0.999 | S. cerevisiae deletion strains, locus YKL160W, strain elf1, stronger effect = lower value 0.987 | S. cerevisiae deletion strains, locus YKL190W, strain CNB1, stronger effect = lower value 1 | S. cerevisiae deletion strains, locus YKR001C, strain vps1, stronger effect = lower value 0.999 | S. cerevisiae deletion strains, locus YKR026C, strain gcn3, stronger effect = lower value 0.989 | S. cerevisiae deletion strains, locus YKR091W, strain srl3, stronger effect = lower value 0.993 | S. cerevisiae deletion strains, locus YLL001W, strain dnm1, stronger effect = lower value 0.987 | S. cerevisiae deletion strains, locus YLL026W, stronger effect = lower value 0.984 | S. cerevisiae deletion strains, locus YLL041C, strain sdh2, stronger effect = lower value 1.01 | S. cerevisiae deletion strains, locus YLR027C, strain aat2, stronger effect = lower value 0.98 | S. cerevisiae deletion strains, locus YLR039C, strain RIC1, stronger effect = lower value 1.02 | S. cerevisiae deletion strains, locus YLR058C, strain SHM2, stronger effect = lower value 1.01 | S. cerevisiae deletion strains, locus YLR102C, strain apc9, stronger effect = lower value 1.01 | S. cerevisiae deletion strains, locus YLR113W, strain HOG1, stronger effect = lower value 0.977 | S. cerevisiae deletion strains, locus YLR221C, strain rsa3, stronger effect = lower value 0.987 | S. cerevisiae deletion strains, locus YLR258W, strain gsy2, stronger effect = lower value 1.01 | S. cerevisiae deletion strains, locus YLR262C, strain YPT6 (second series), stronger effect = lower value 1.01 | S. cerevisiae deletion strains, locus YLR268W, strain sec22, stronger effect = lower value 1.03 | S. cerevisiae deletion strains, locus YLR320W, strain mms22, stronger effect = lower value 0.994 | S. cerevisiae deletion strains, locus YLR342W, strain FKS1, stronger effect = lower value 0.996 | S. cerevisiae deletion strains, locus YLR357W, strain rsc2, stronger effect = lower value 0.971 | S. cerevisiae deletion strains, locus YLR370C, strain arc18, stronger effect = lower value 0.999 | S. cerevisiae deletion strains, locus YLR371W, strain rom2, stronger effect = lower value 0.973 | S. cerevisiae deletion strains, locus YLR384C, strain iki3, stronger effect = lower value 0.967 | S. cerevisiae deletion strains, locus YLR418C, strain cdc73, stronger effect = lower value 0.994 | S. cerevisiae deletion strains, locus YML016C, strain PPZ1, stronger effect = lower value 1.01 | S. cerevisiae deletion strains, locus YML032C, strain rad52, stronger effect = lower value 0.991 | S. cerevisiae deletion strains, locus YML120C, strain ndi1, stronger effect = lower value 0.979 | S. cerevisiae deletion strains, locus YML124C, strain tub3, stronger effect = lower value 0.984 | S. cerevisiae deletion strains, locus YMR058W, strain fet3, stronger effect = lower value 0.988 | S. cerevisiae deletion strains, locus YMR078C, strain ctf18, stronger effect = lower value 0.994 | S. cerevisiae deletion strains, locus YMR125W, strain sto1, stronger effect = lower value 0.994 | S. cerevisiae deletion strains, locus YMR129W, stronger effect = lower value 0.991 | S. cerevisiae deletion strains, locus YMR205C, strain PFK2, stronger effect = lower value 1.01 | S. cerevisiae deletion strains, locus YMR223W, strain ubp8, stronger effect = lower value 0.992 | S. cerevisiae deletion strains, locus YMR231W, strain pep5, stronger effect = lower value 0.997 | S. cerevisiae deletion strains, locus YMR263W, strain SAP30, stronger effect = lower value 0.979 | S. cerevisiae deletion strains, locus YMR307W, strain GAS1, stronger effect = lower value 1.06 | S. cerevisiae deletion strains, locus YNL067W, strain RPL9B, stronger effect = lower value 0.973 | S. cerevisiae deletion strains, locus YNL071W, strain lat1, stronger effect = lower value 0.997 | S. cerevisiae deletion strains, locus YNL153C, strain GIM3, stronger effect = lower value 0.973 | S. cerevisiae deletion strains, locus YNL183C, strain NPR1, stronger effect = lower value 0.984 | S. cerevisiae deletion strains, locus YNL209W, strain ssb2, stronger effect = lower value 0.975 | S. cerevisiae deletion strains, locus YNL233W, strain BNI4, stronger effect = lower value 1.01 | S. cerevisiae deletion strains, locus YNL248C, strain rpa49, stronger effect = lower value 0.985 | S. cerevisiae deletion strains, locus YNL250W, strain rad50, stronger effect = lower value 0.963 | S. cerevisiae deletion strains, locus YNL271C, strain bni1, stronger effect = lower value 0.978 | S. cerevisiae deletion strains, locus YNL298W, strain CLA4, stronger effect = lower value 0.991 | S. cerevisiae deletion strains, locus YNL307C, strain MCK1, stronger effect = lower value 1 | S. cerevisiae deletion strains, locus YNL322C, strain KRE1 (second series), stronger effect = lower value 0.965 | S. cerevisiae deletion strains, locus YNR049C, strain mso1, stronger effect = lower value 0.987 | S. cerevisiae deletion strains, locus YNR052C, strain pop2, stronger effect = lower value 0.968 | S. cerevisiae deletion strains, locus YOL006C, strain TOP1, stronger effect = lower value 1.14 | S. cerevisiae deletion strains, locus YOL012C, strain htz1 1.39 | S. cerevisiae deletion strains, locus YOL147C, strain pex11, stronger effect = lower value 0.98 | S. cerevisiae deletion strains, locus YOR001W, strain rrp6, stronger effect = lower value 1 | S. cerevisiae deletion strains, locus YOR061W, strain CKA2, stronger effect = lower value 1.01 | S. cerevisiae deletion strains, locus YOR069W, strain VPS5, stronger effect = lower value 1.01 | S. cerevisiae deletion strains, locus YOR070C, strain gyp1, stronger effect = lower value 0.991 | S. cerevisiae deletion strains, locus YOR080W, strain dia2, stronger effect = lower value 0.998 | S. cerevisiae deletion strains, locus YOR083W, strain WHI5, stronger effect = lower value 1 | S. cerevisiae deletion strains, locus YOR106W, strain vam3, stronger effect = lower value 0.993 | S. cerevisiae deletion strains, locus YOR136W, strain idh2, stronger effect = lower value 0.994 | S. cerevisiae deletion strains, locus YOR144C, strain elg1, stronger effect = lower value 0.994 | S. cerevisiae deletion strains, locus YOR184W, strain ser1, stronger effect = lower value 1.02 | S. cerevisiae deletion strains, locus YOR231W, strain MKK1, stronger effect = lower value 1.01 | S. cerevisiae deletion strains, locus YOR265W, strain rbl2, stronger effect = lower value 0.996 | S. cerevisiae deletion strains, locus YOR270C, strain vph1, stronger effect = lower value 1.05 | S. cerevisiae deletion strains, locus YOR290C, strain snf2, stronger effect = lower value 0.989 | S. cerevisiae deletion strains, locus YOR316C, strain cot1, stronger effect = lower value 0.993 | S. cerevisiae deletion strains, locus YPL051W, strain arl3, stronger effect = lower value 1 | S. cerevisiae deletion strains, locus YPL078C, strain atp4, stronger effect = lower value 1.01 | S. cerevisiae deletion strains, locus YPL106C, strain sse1, stronger effect = lower value 0.961 | S. cerevisiae deletion strains, locus YPL240C, strain hsp82, stronger effect = lower value 0.988 | S. cerevisiae deletion strains, locus YPL241C, strain CIN2, stronger effect = lower value 0.992 | S. cerevisiae deletion strains, locus YPL256C, strain CLN2, stronger effect = lower value 1.03 | S. cerevisiae deletion strains, locus YPR119W, strain clb2, stronger effect = lower value 0.984 | S. cerevisiae deletion strains, locus YPR141C, strain kar3, stronger effect = lower value 0.971 | S. cerevisiae deletion strains, locus YPR163C, strain tif3, stronger effect = lower value 1 | S. cerevisiae deletion strains, locus YPR167C, strain met16, stronger effect = lower value 0.982 | S. cerevisiae deletion strains, strain wtn01, stronger effect = lower value 1.01 | S. cerevisiae strains, strain wild type, stronger effect = lower value 1.02
